Where two headings read alike, the source gives them in different places.
Columns and labels:
[1] = tested on: T1, YANK1; settings: concentration: 1 μM, replicates: in singlicate; n = 1
T1 construct: gene STK32A

[2] = tested on: T2, YANK2; settings: concentration: 1 μM, replicates: in singlicate; n = 1
T2 construct: gene STK32B

[3] = tested on: T3, YANK3; settings: concentration: 1 μM, replicates: in singlicate; n = 1
T3 construct: gene STK32C

[4] = tested on: T4, YES; settings: concentration: 1 μM, replicates: in singlicate; n = 1
T4 construct: gene YES1

[5] = tested on: T5, YSK1; settings: concentration: 1 μM, replicates: in singlicate; n = 1
T5 construct: gene STK25

[6] = tested on: T6, YSK4; settings: concentration: 1 μM, replicates: in singlicate; n = 1
T6 construct: gene MAP3K19

[7] = tested on: ZAK; settings: concentration: 1 μM, replicates: in singlicate; n = 1
[8] = tested on: ZAP70; settings: concentration: 1 μM, replicates: in singlicate; n = 1
[9] = tested on: T7, p38-alpha; settings: n = 1
T7 construct: gene MAPK14

[10] = tested on: T8, p38-beta; settings: concentration: 1 μM, replicates: in singlicate; n = 1
T8 construct: gene MAPK11

[11] = tested on: p38-delta; settings: concentration: 1 μM, replicates: in singlicate; n = 1
[12] = tested on: T9, p38-gamma; settings: concentration: 1 μM, replicates: in singlicate; n = 1
T9 construct: gene MAPK12

[13] = concentration: 1 μM, replicates: in singlicate
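Also: KINOMEscan kinase panel screen.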

SMILES | %Inh [1] [%] | %Inh [2] [%] | %Inh [3] [%] | %Inh [4] [%] | %Inh [5] [%] | %Inh [6] [%] | %Inh [7] [%] | %Inh [8] [%] | %Inh [9, 13] [%] | %Inh [10] [%] | %Inh [11] [%] | %Inh [12] [%] | %Inh ([9]; 1 µM) [%]
Cc1ccc(Oc2ccc(Nc3ncnc4cc[nH]c34)cc2C)cn1 | 5 | 22 | 11 | 3 | 0 | 14 | 5 | 0 | 5 | 28 | 30 | 35 | –
CCC(=O)c1c(-c2ccccc2)c2cc(Cl)ccc2c(=O)n1Cc1ccc(C(=O)O)cc1 | 0 | 4 | 5 | 0 | 0 | 0 | 0 | 0 | 23 | 0 | 4 | 0 | –
CCCNC(=O)Nc1ccc(Oc2ncnc3ccn(C)c23)cc1 | 0 | 8 | 13 | 0 | 3 | 33 | 1 | 0 | 2 | 15 | 4 | 3 | –
Nc1ncnc2c1ncn2-c1cccc2ccccc12 [SKF-97184] | 0 | 80 | 4 | 0 | 12 | 23 | 0 | 37 | 0 | 0 | 0 | 0 | –
Cl.NS(=O)(=O)c1cccc(Nc2cc(-c3ccc(F)cc3)n[nH]2)c1 [GW824645] | 0 | 0 | 0 | 0 | 8 | 0 | 0 | 0 | 0 | 0 | 0 | 0 | –
CCC(=O)c1c(-c2ccccc2)c2cc(Cl)ccc2c(=O)n1Cc1cc(S(C)(=O)=O)n(CCC(C)(C)O)n1 | 19 | 13 | 23 | 0 | 0 | 0 | 27 | 3 | 16 | 6 | 32 | 26 | –
Nc1ncnc2c1ncn2-c1cccc(F)c1 [SKF-97560] | 17 | 0 | 0 | 16 | 0 | 40 | 26 | 21 | 0 | 0 | 0 | 48 | –
Cc1nnc(-c2ccc(C)c(-c3ccc(C(=O)O)cc3)c2)o1 [GW608005] | 0 | 0 | 9 | 0 | 0 | 15 | 0 | 0 | 0 | 0 | 2 | 0 | –
CN(C)c1cc(-c2ccc3c(N)n[nH]c3c2)nc(N)n1 [GSK2219329] | 7 | 0 | 0 | 1 | 12 | 16 | 92.5 | 0 | 0 | 0 | 37 | 0 | –
CN1C(=O)C(Nc2cc(Cl)c(O)c(Cl)c2)=C(c2ccc(Cl)cc2)C1=O [SB-404321] | 0 | 0 | 0 | 0 | 0 | 0 | 0 | 0 | 2 | 0 | 21 | 23 | –
COc1ccc(-c2cc3c(C)nc(N)nc3n([C@H]3CC[C@H](OCCO)CC3)c2=O)cn1 | 14 | 0 | 0 | 0 | 0 | 0 | 1 | 0 | 0 | 0 | 13 | 0 | –
CCS(=O)(=O)c1ccc(OC)c(Nc2ncc(-c3ccc(F)cc3)o2)c1.Cl [GW591947] | 11 | 2 | 2 | 6 | 3 | 10 | 0 | 0 | 0 | 0 | 43 | 6 | –
Nc1nccc2scc(-c3ccc4c(c3)CCN4C(=O)Cc3ccccc3)c12 [GSK2576924] | 10 | 9 | 0 | 5 | 0 | 36 | 0 | 0 | 0 | 0 | 19 | 5 | –
COc1cc2ncn(-c3cc(OCc4ccc(S(C)(=O)=O)cc4)c(C(N)=O)s3)c2cc1OC [GW869979] | 7 | 0 | 0 | 28 | 0 | 57 | 0 | 17 | 1 | 1 | 0 | 24 | –
FC(F)(F)c1ccc(-c2ncn(CCCN3CCOCC3)c2-c2ccncc2)cc1 [SB-217780] | 17 | 1 | 7 | 3 | 0 | 10 | 17 | 12 | 25 | 5 | 42 | 2 | –
Nc1nc(-c2ccccc2F)c(-c2ccnc3ccccc23)s1 [GW560459] | 39 | 8 | 0 | 0 | 13 | 13 | 17 | 13 | 99.8 | 0 | 36 | 0 | –
C[C@@H]1CC[C@H](C(=O)NC2CCCCC2)CN1c1cc(-c2ccc3c(N)n[nH]c3c2)nc(N)n1 [GSK2291363] | 6 | 3 | 26 | 21 | 24 | 27 | 9 | 0 | 36 | 0 | 42 | 45 | –
CCC(=O)c1c(-c2ccccc2)c2cc(Cl)ccc2c(=O)n1Cc1cc(S(C)(=O)=O)n(CC(F)F)n1 | 0 | 8 | 0 | 0 | 0 | 0 | 0 | 11 | 10 | 2 | 19 | 0 | –
COc1cccc(C2=C(Nc3cccc(C(=O)O)c3)C(=O)NC2=O)c1 [SB-390770] | 12 | 0 | 16 | 8 | 0 | 14 | 41 | 7 | 0 | 11 | 34 | 0 | –
CCC(=O)c1c(-c2ccccc2)c2cc(Cl)ccc2c(=O)n1Cc1cc(S(C)(=O)=O)n(CC(N)=O)n1 | 0 | 0 | 0 | 0 | 0 | 0 | 0 | 0 | 0 | 8 | 16 | 7 | –
O=C(Nc1n[nH]c2cc(-c3ccccc3F)ccc12)C1CC1 [SB-733371] | 0 | 0 | 0 | 0 | 0 | 87 | 0 | 0 | 4 | 9 | 0 | 19 | –
Cn1c(=O)c(F)c(Nc2ccc(I)cc2F)c2c(=O)n(OC[C@H](O)CO)cnc21 | 0 | 10 | 0 | 0 | 0 | 0 | 19 | 0 | 13 | 11 | 0 | 39 | –
O=C(NCc1cccs1)c1cc(C(=O)c2c(Cl)cccc2Cl)c[nH]1 [GW823670] | 0 | 0 | 0 | 0 | 11 | 0 | 0 | 0 | – | 9 | 0 | 0 | 23
Fc1cccc(CSc2nnc(-c3ccc4c(c3)CCO4)o2)c1 | 16 | 12 | 0 | 8 | 0 | 20 | 0 | 0 | 0 | 16 | 28 | 21 | –
COc1cc2nccc(Nc3cccc(Oc4ccccc4)c3)c2cc1OC.Cl [GW284543] | 5 | 0 | 1 | 19 | 0 | 0 | 17 | 0 | 0 | 0 | 22 | 0 | –
O=C(Nc1ccc2c(c1)OCO2)NC1CCN(c2ccnc(NCc3ccc(F)cc3)n2)CC1 [GSK1379859] | 11 | 0 | 0 | 9 | 0 | 0 | 0 | 0 | 0 | 0 | 28 | 0 | –
COc1cc(OC)cc(-c2cc3cnc(N)nc3nc2NC(=O)NC(C)(C)C)c1 | 11 | 19 | 0 | 100 | 0 | 15 | 15 | 0 | 6 | 7 | 0 | 9 | –
COc1ccc(-n2cnc3c(N)ncnc32)cc1 [SKF-97236] | 0 | 10 | 0 | 0 | 0 | 34 | 15 | 0 | 0 | 21 | 0 | 12 | –
O=C(Nc1n[nH]c2nc(-c3ccccc3)c(Cl)cc12)C1CC1 [SB-734909] | 17 | 0 | 0 | 0 | 0 | 85 | 14 | 10 | 24 | 39 | 10 | 27 | –
Cc1c(Cn2c(C)nn3c(=O)cc(N4CCO[C@H](C)C4)nc23)cccc1C(F)(F)F [GSK2373690] | 11 | 18 | 8 | 10 | 6 | 33 | 9 | 0 | 0 | 0 | 41 | 0 | –

Reference: paper PMC5540273 (PLoS ONE, 2017)
